APOBEC3A inh – blocks human APOBEC3A ssDNA deamination | inhibition, % at 20 µM | actives 0.41% (n = 330,000) | recombinant A3A, FAM/TAMRA ssDNA deamination fluorescence | P31941 | AID 493011;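 active = at least 40% inhibition at 20 µM here, with at most 30% in a related deaminase screen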;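 note: plate controls were A3A with DMSO for no effect and wells lacking A3A enzyme for full effect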
Target sequence (P31941 whole entry, looked up): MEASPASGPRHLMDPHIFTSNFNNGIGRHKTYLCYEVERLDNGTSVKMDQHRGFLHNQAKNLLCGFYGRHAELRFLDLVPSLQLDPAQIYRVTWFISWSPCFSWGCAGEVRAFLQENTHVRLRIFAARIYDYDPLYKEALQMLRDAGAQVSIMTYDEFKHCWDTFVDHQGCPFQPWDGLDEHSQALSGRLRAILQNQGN
NTR1 ag – NTR1 (human) agonism. activation, % at 20 µM. P30989. NTR1-U2OS beta-arrestin-GFP spot imaging, agonist mode. actives 0.17% (n = 330,000);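 active = activation at or above 40% of the spot to cytoplasm intensity ratio, with at least 20 cells analyzed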;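 note: 0% = DMSO without peptide and 100% = 100 nM NTR1 peptide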
A3G deaminase – inhibitors of human APOBEC3G DNA deaminase | recombinant A3G, ssDNA deamination FAM/TAMRA fluorescence | inhibition, % at 20 µM | actives 0.28% (n = 330,000) | AID 493012;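 active = inhibition of at least 40% at 20 µM, with no more than 30% in the related APOBEC3A deaminase screen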;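 note: plate controls were DMSO wells with A3G for no effect and wells lacking A3G enzyme for full effect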
Target sequence (Q9HC16 whole entry, looked up): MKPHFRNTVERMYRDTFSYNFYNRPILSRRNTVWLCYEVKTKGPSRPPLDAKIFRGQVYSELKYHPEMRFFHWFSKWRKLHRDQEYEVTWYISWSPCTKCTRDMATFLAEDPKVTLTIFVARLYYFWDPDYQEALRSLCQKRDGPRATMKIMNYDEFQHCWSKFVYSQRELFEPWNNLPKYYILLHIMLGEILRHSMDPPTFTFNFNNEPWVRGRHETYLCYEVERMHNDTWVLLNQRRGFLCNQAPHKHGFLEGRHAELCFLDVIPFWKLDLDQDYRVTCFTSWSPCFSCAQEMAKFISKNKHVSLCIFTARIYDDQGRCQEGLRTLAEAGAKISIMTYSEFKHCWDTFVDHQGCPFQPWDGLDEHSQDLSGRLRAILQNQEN
AHR act – activates the human aryl hydrocarbon receptor. AHR-responsive luciferase reporter cells, luminescence. actives 2.5% (n = 320,000). activation, % at 5 µM. AID 2796; in the data active = activation above about 47%;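 note: 0% = vehicle wells and 100% = reference agonist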
Active calls of the source: *; . = no result given; ! = a repeat was not active. A selection: hits, their analogues and other compounds. The true share with any hit is near 3.2%.

SMILES	APOBEC3A inh	NTR1 ag	A3G deaminase	AHR act
Cc1sc2ncnc(N3CCC(C(=O)Nc4ccc(OC(F)F)c(Cl)c4)CC3)c2c1C	11	29	-1	1
COc1ccccc1N1CCN(CCCNC(=O)C2CCCN(c3ncnc4c3nc3n4CCCCC3)C2)CC1 (stereo not drawn)	-7	0	-7	0
CC(C)N1CC(COc2ccc(Cl)cc2Cl)OC1=O (stereo not drawn)	-1	-1	-5	2
CCN(CC)S(=O)(=O)c1ccc(C)c(C(=O)Oc2cccc(-c3cnc4ccccc4n3)c2)c1	-1	0	-6	-3
Cc1c(C(=O)NCCCn2ccnc2)oc2ccccc12	10	-1	20	59*
Cc1ccc(NC(=O)c2sc(N)nc2C)cc1	3	0	1	61*
Cc1ccc(NC(=O)Nc2ccon2)cc1	-4	0	-6	.
CCOc1ccccc1NC(=O)NCCc1c[nH]c2ccccc12	-6	1	-9	64*
COc1ccc2nc(-c3ccccc3)cc(OC)c2c1	-2	5	-9	64*
CC(=O)c1c(C)[nH]c(C(=O)CN2C(=O)NC(CCc3ccccc3)C2=O)c1C (stereo not drawn)	5	1	-4	2
CC1(C)CC(=O)C(C=Nc2ccc(NC3=C(C#N)C(=O)CC(C)(C)C3)cc2)=C(O)C1	-3	1	-4	-3
Cc1ccc(/C=N\NC(=O)/C(=C\Nc2nccc(C)n2)NC(=O)c2ccccc2)cc1	0	-1	-2	12
Cc1ccc(C(=O)NC(=S)Nc2c(C)ccc3nsnc23)cc1	-1	1	-2	94*
CCn1nc(NC(=O)c2cccnc2)c2cc3cccc(C)c3nc21	3	-1	0	68*
S=c1[nH]nc(-c2ccccc2)n1/N=C/c1ccc(-c2ccccc2Cl)o1	-10	20	-11	53*
CCN(CC)C(=O)c1[nH]cnc1C(=O)Nc1ccc(Cl)cc1	-5	1	-11	75*
CCN1CCN(Cc2ccc(NC(=O)c3ccc(C)c(NC(=O)C(=O)c4c[nH]c5ccccc45)c3)cc2C(F)(F)F)CC1	15	41*!	-12	13
O=C(NCCCn1ccnc1)c1ccc(Cl)c(Cl)c1	-9	1	-5	51*
CC(NC(=O)Cc1ccc(S(=O)(=O)N2CCOCC2)s1)c1ccc(Cl)c(Cl)c1 (stereo not drawn)	-2	0	-9	2
Cc1ccc(OCC(=O)NCCNC(=O)c2cccnc2)cc1C	2	-2	1	7
CC1(NC(=O)CCc2nc3sc4c(c3c(=O)[nH]2)CCCC4)CCS(=O)(=O)C1 (stereo not drawn)	15	-1	11	4
O=C(Cc1csc(-c2ccccc2)n1)Nc1ccc(C(F)(F)F)cc1	0	12	-6	55*
O=C(NC1CC1)C1=C[C@@H](C2CC2)C[C@@H](OCCCCO)O1	1	0	-4	2
COc1cc(NC(=O)c2ccc(OC)c([N+](=O)[O-])c2)ccc1NC(=O)c1ccco1	2	0	-2	50*
COc1cccc(-c2c(C(=O)N/N=C(\C)c3cccnc3)nnn2-c2nonc2N)c1	-5	0	-9	62*
SMILES	APOBEC3A inh	NTR1 ag	A3G deaminase	AHR act
O=C(c1ccc(CS(=O)c2ccccc2Cl)o1)N1CCN(c2ccccn2)CC1 (stereo not drawn)	-4	0	-5	59*
CS(=O)(=O)c1ccc2nc(NC(=O)C3CC3)sc2c1	-2	1	0	1
COc1cc(NC(=O)c2ccc(F)cc2)ccc1NC(=O)c1cc2ccccc2o1	1	-1	-2	-1
Fc1cccc(F)c1/C=C/c1ccc2ccccc2n1	2	0	6	48*
Cc1ccc(OCC(=O)OCC(=O)c2cccc([N+](=O)[O-])c2)cc1C	4	0	17	10
Clc1cccc(-c2noc3ncnc(Nc4ccc5c(c4)OCO5)c23)c1	-3	-2	-2	55*
CCOC(=O)c1c(SC)[nH]c2c(Cl)cccc2c1=O	-1	2	-5	-2
CCN(CC)CCn1c2c(c(SCC(=O)NCc3ccccc3)nc1=O)CCC2	0	-1	-9	0
COc1cc(OC)cc(-c2nnc(NC(=O)CCS(=O)(=O)c3ccc(C)cc3)o2)c1	10	2	5	65*
O=C(Nc1cccc(Cl)c1)Nc1nc(-c2ccccc2)cs1	-6	4	-12	17
COc1ccc(C2C(C#N)C(C#N)N3CCCN23)cc1 (stereo not drawn)	-3	0	-11	1
Oc1ccc2ccccc2c1/C=N/Nc1ccccc1	-3	2	40	54*
Cc1ccc(-c2cc(-c3ccccc3)nc(N/N=C/c3cccnc3)n2)cc1	-1	16	0	63*
CCN1CCN(c2ccc(S(=O)(=O)N3CCCC3)cn2)CC1	1	1	14	-2
CCCCNC(=NCc1cccc(C(F)(F)F)c1)Nc1ccccc1	-4	1	-8	0
CCCOc1ccc(C(=O)Nc2cccnc2)cc1	0	0	1	7
C/C(=N\NC(=O)c1nnn(-c2nonc2N)c1-c1cccs1)c1cccnc1	-2	0	-2	63*
CCN(CC)c1nc2ccccc2c(N)c1-c1ccccc1	3	0	7	55*
COc1ccc(CN2C(=O)c3c(c(C)n(C)c3C)C2C(=O)NC2CCC(C)CC2)cc1 (stereo not drawn)	-10	3	-9	1
Cc1cc(C(=O)N/N=C/c2c(C)n(C)c3ccccc23)n[nH]1	2	5	-6	77*
CC(=O)c1ccc(NC(=O)c2cnsn2)cc1	1	0	3	4
COc1cc(/C=C(\C#N)c2nc3ccccc3[nH]2)c([N+](=O)[O-])cc1OCc1ccccc1	-2	3	-1	88*
Cc1ccc([N+](=O)[O-])c(OCCN2CCNCC2)c1	-3	-2	-8	-1
Cc1cc(C)c2nc(-c3ccccn3)cc(C(=O)NCc3ccco3)c2c1	36	1	14	69*
CCOC(=O)c1c(C)[nH]c(C)c1S(=O)(=O)N(C)CC(=O)Nc1cc(C)ccc1OC	-4	-1	-5	55*
SMILES	APOBEC3A inh	NTR1 ag	A3G deaminase	AHR act
Cc1ccc(Nc2ncnc3ccccc23)cc1	2	-2	5	65*
CN1CCN(C(=O)c2ccccc2NC(=O)c2ccccc2)CC1	-2	2	-9	.
CC1CCC(C(C)C)C(OCC(O)CNC(C)(C)C)C1 (stereo not drawn)	2	1	-3	1
COc1ccc(CNC(=O)c2ccccc2SCC(=O)NCc2ccco2)cc1	-2	-2	-6	2
O=C1C(Cl)=C(Nc2ccccc2)C(=O)c2ccccc21	.	.	.	9
CC(C)c1ccc(-c2nc3ccccc3s2)cc1	-3	8	-5	23
O=C(CN(c1ccccc1)S(=O)(=O)c1ccc(F)cc1)NCc1cccs1	0	-2	-2	-1
COc1ccc(Nc2nc3ccccc3n3cnnc23)cc1	2	4	-4	72*
S=C(N/N=C/c1ccc(Cl)c(Cl)c1)Nc1ccccc1Cl	0	1	-18	41
COC(=O)c1sccc1NC(=O)/C=C/c1ccc(Cl)cc1	-3	4	-3	54*
CCOC(=O)CN(Cc1ccccc1)C(=O)OC(C)(C)C	-7	0	1	2
